From PubChem BioAssay
NS1 function inh: qHTS Assay for Inhibitors of Influenza NS1 Protein Function. AID 2326, 2010. Potency, µM (top dose mostly 46.1 µM), without a hit: top-dose activity, positive = more growth. hit rate 0.4% among 270,000; calls by dose curve; also: actives are rising curves; nearly all actives have a fitted effect of over 50% in size
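Read-out: OD600 growth recovery of NS1-expressing budding yeast. Cells grown overnight at 30C in -URA glucose medium, washed, resuspended and diluted 1:100 in 2% galactose assay medium, pH 6.0. Same strain lacking NS1 served as positive control.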
Cruzain inh Det: qHTS Assay for Promiscuous and Specific Inhibitors of Cruzain (with detergent); AID 1478, 2009; Cruzipain (Trypanosoma cruzi), P25779; purified cruzain, Z-FR-AMC fluorescence, 0.01% Triton; Potency, µM, for the others: max response, negative = inhibition, usual class: inhibitors; hit rate 0.43% among 200,000;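 also: plate controls were neutral wells for no effect and buffer without enzyme for full effect; nearly all actives have a fitted effect of over 40% in size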
Target sequence (P25779 123-467 limits assumed): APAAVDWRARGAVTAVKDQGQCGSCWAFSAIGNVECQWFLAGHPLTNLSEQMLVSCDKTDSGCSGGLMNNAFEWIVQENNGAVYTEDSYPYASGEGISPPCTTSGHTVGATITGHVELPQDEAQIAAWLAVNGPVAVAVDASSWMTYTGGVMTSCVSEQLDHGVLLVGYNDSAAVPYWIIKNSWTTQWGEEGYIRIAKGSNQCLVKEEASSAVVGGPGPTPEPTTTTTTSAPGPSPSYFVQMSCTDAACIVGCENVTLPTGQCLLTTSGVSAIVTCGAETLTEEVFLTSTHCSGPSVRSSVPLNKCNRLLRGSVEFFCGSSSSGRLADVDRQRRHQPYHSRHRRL
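In this qHTS format, compounds are incubated with 1.5 nM cruzain for 15 min at room temperature before 2 uM Z-FR-AMC is added. Release of AMC is followed at 360/450 nm, and progress is taken as the 60 s fluorescence difference.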
Cruzain noTriton: qHTS Assay for Promiscuous and Specific Inhibitors of Cruzain (without detergent). Cruzipain (Trypanosoma cruzi), P25779. purified cruzain, Z-FR-AMC fluorescence, no detergent. hit rate 2.3% among 200,000. Potency, µM, for inactives: max response, negative = inhibition, most hits filed as inhibitors. AID 1476, 2009;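 also: plate controls were enzyme without inhibitor for no effect and buffer without enzyme for full effect; nearly all actives have a fitted effect of over 40% in size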
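Detergent-free condition (0.00005% Triton X-100) in acetate buffer pH 5.5 with DTT. 1.5 nM enzyme and compound were pre-mixed 15 min, then 2 uM Z-FR-AMC substrate added; reaction progress from fluorescence change between first and third reads (60 s).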
Active calls of the source: *. This is one part of a sample in which hits are shown more often than they occur. Unless noted, calls follow the shape of the dose curve; as a rule, active = well fitted curve in the direction sought with a large enough effect; inconclusive = small, poorly fitted or top-dose-only effect, or another doubt; inactive = no such curve, though single readings can be large; an effect the other way counts as inactive or inconclusive. Potency is read from the fitted curve at half-maximal effect.

`Cc1ccc(C(=O)NCCn2c(C)cc3ccccc32)cc1C` gave Cruzain inh Det -8% and Cruzain noTriton 6%.
NCc1nnn(Cc2ccccc2)c1N was read as NS1 function inh -1%, Cruzain inh Det -6% and Cruzain noTriton 5%.
O=C(N/N=C\c1ccc(CNS(=O)(=O)c2ccc(Cl)cc2)o1)C(=O)Nc1ccc(Oc2ccccc2)cc1 was read as NS1 function inh 17%, Cruzain inh Det -1% and Cruzain noTriton 7.9µM*.
`Cc1noc(C)c1CSc1nc2ccccc2c(=O)n1-c1ccc(Cl)cc1` gave NS1 function inh 8%, Cruzain inh Det 1% and Cruzain noTriton 20µM*.
`COc1ccccc1-c1nn2c(-c3ccccc3Cl)nnc2s1` gave NS1 function inh 13µM*, Cruzain inh Det 1% and Cruzain noTriton -16%.
Screening C/C(CC(=O)Nc1cccc(C(F)(F)F)c1)=N/NC(=O)C(=O)NCCO returned NS1 function inh 0%.
CCOC(=O)c1cc(-c2ccccc2)sc1NC(=O)CN1C(=O)NC(CC)(c2ccccc2)C1=O (stereo not given) was read as NS1 function inh 17%, Cruzain inh Det -9% and Cruzain noTriton 10µM*.
Screening O=C(Nc1nc2ccc(SC(F)F)cc2s1)c1ccc(NS(=O)(=O)c2ccc(F)c(F)c2)cc1 returned NS1 function inh inconclusive, Cruzain inh Det -1% and Cruzain noTriton 32µM*.
O=C(CSc1nnc(-c2cccs2)o1)c1cccs1 was read as NS1 function inh -3%, Cruzain inh Det 3% and Cruzain noTriton -1%.
For CN(C)CCN1C(=O)CC[C@]2(C)C1=CC[C@@H]1[C@@H]2CC[C@]2(C)[C@H]1CC[C@]2(C)O the results were NS1 function inh 11%, Cruzain inh Det 1% and Cruzain noTriton -10%.
CCOC(=O)c1cc([N+](=O)[O-])sc1NC(=O)c1ccc(S(=O)(=O)N2CC3(C)CC2CC(C)(C)C3)cc1 (stereo not given) was read as NS1 function inh -2%, Cruzain inh Det -3% and Cruzain noTriton 4µM*.
`Cc1noc(C)c1CCC(=O)N1CCCC(N2CCN(c3ccc(F)cc3)CC2)C1` (stereo not given) gave NS1 function inh 6%.
Screening O=C(CSc1nc2ccccc2[nH]1)NC1CCCc2ccccc21 (stereo not given) returned NS1 function inh 5%, Cruzain inh Det inconclusive and Cruzain noTriton 2%.
Cc1snc2sc(C(=O)c3ccc(Br)cc3)c(N)c12 was read as NS1 function inh 1%, Cruzain inh Det 20µM* and Cruzain noTriton 16µM*.
`CC(CNC(=O)CCCn1c(=O)c2cccn2c2ccc(F)cc21)c1ccccc1` (stereo not given) gave Cruzain inh Det -3% and Cruzain noTriton 16µM*.
`CC(=O)N1CCN(C(=S)c2ccc(N(C)C)cc2)CC1` gave NS1 function inh 8%, Cruzain inh Det 1% and Cruzain noTriton 12%.
For CCOc1ccc(-n2c(-c3ccc(Br)cc3)cc3c2CC(C)(C)CC3=O)cc1 the results were Cruzain inh Det 1% and Cruzain noTriton 0%.
COc1ccccc1CNc1ncnc2ccc(-c3cccc(NS(C)(=O)=O)c3)cc12 was read as Cruzain inh Det -2% and Cruzain noTriton -9%.
`CSc1ccc(Cl)c(C(=O)NCc2ccco2)c1` gave NS1 function inh inconclusive, Cruzain inh Det inconclusive and Cruzain noTriton 20µM*.
`O=C(O)CBr` gave Cruzain inh Det -3% and Cruzain noTriton -2%.
For COc1cc2c(cc1NC(=O)CSc1ccc(C)cc1)oc1ccccc12 the results were NS1 function inh 2%, Cruzain inh Det 3% and Cruzain noTriton -29%.
Screening Cc1nn(-c2ccccc2)c(N2CCCC2)c1/C=N/Nc1ccc(S(=O)(=O)Nc2ccccc2)cc1[N+](=O)[O-] returned NS1 function inh 18%, Cruzain inh Det 5% and Cruzain noTriton inconclusive.
Screening Cc1sc(NC(=O)Cc2ccc3c(c2)OCO3)nc1-c1ccc2c(c1)CCN2C(=O)c1ccccc1F returned NS1 function inh 22%, Cruzain inh Det -1% and Cruzain noTriton 7.9µM*.
`Cn1c(=O)oc2cc(S(=O)(=O)NC(Cc3ccccc3)C(=O)NCc3ccccc3Cl)ccc21` (stereo not given) gave Cruzain inh Det 3% and Cruzain noTriton inconclusive.
`CN(C)C(=O)c1ccc(-c2ccc3ncnc(NC4CCNCC4)c3c2)cc1` gave Cruzain inh Det 4% and Cruzain noTriton -5%.
`C=CCn1c(=N)c(C#N)cc2c(=O)n3ccccc3nc21` gave NS1 function inh -2%, Cruzain inh Det 28µM* and Cruzain noTriton inconclusive.
